Laboratory results: PubChem BioAssay (NCI)
The panel holds about 83,000 compounds, 20% with a hit somewhere; the sample as a whole holds those more often.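 Cells were grown in 96-well plates and exposed to the test compound at a single concentration for 48 hours; results are reported as percent growth, with values below 10 considered active.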 A number with no mark means an inactive call. Calls of active or inactive are those of the source.

System: MDA-MB-468 breast
Experiment: NCI-60 one-dose screen, 48 h (100 = growth as untreated, 0 = no growth, -100 = all killed)
Settings: 10 µM unless noted

## COc1cc(/C=C/[N+](=O)[O-])c([N+](=O)[O-])cc1OC
  growth: -71.2% (active)

## COC(=O)CC[C@H](Cc1ccccc1)NC(=O)c1csc([C@@H](C[C@H](C(C)C)N(C)C(=O)[C@@H](NC(=O)[C@H]2CCCCN2C)C(C)C)OC(C)=O)n1
  growth: 66.9%

## Cc1c2ccncc2c(C)c2c1[nH]c1ccccc12
  growth: -54.9% (active)

## CCCCCCCC[n+]1ccc2ccccc2c1
  growth: 8.79% (active)

## CC1(C)N(Nc2ccccc2)C(=O)C2CCCN21 (configuration not stated)
  growth: 79.2%

## CN1CCCCC1C(C)(O)c1ccccc1 (configuration not stated)
  growth: 102%

## O=C(c1cccc(O)c1O)c1cn(Cc2ccc(F)cc2)c2cccc(O)c12
  growth: 27%
